Results as given in PubChem BioAssay AID1159580 (chemical genetic matrix, 2015).
Screen size: about 5,500 compounds; about 2,000 (36%) were called active. Another 18% or so got no clear call; they are omitted. Cut-off read from the data, not from the text of the source: active = normalized growth mostly below about 0.91 (no sharp cut-off); inconclusive = no clear call, values can overlap the other calls; inactive = mostly above about 0.92. The list shows a part of the results.

Assay: chemical genetic growth profiling, strain panel (AID 1159580);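 note: tested at 20 µM; growth read once vehicle control cultures reached saturation at 30 °C; 1 = growth at the plate median or of vehicle wells; lower values mean less growth of the strain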
Conditions: growth OD

Measured: normalized growth

C=C1CCC2C(CC2(C)C)C(=O)CCC1O (stereo unspecified)
inactive: S. cerevisiae deletion strains, locus YJL168C, strain set2, active compounds read low 1.01 | S. cerevisiae deletion strains, locus YJL187C, strain SWE1 (second series), active compounds read low 1.06 | S. cerevisiae deletion strains, locus YJL187C, strain SWE1, active compounds read low 0.993 | S. cerevisiae deletion strains, locus YJR066W, strain TOR1, active compounds read low 0.949 | S. cerevisiae deletion strains, locus YKL009W, strain mrt4, active compounds read low 1.02 | S. cerevisiae deletion strains, locus YKL068W, active compounds read low 1 | S. cerevisiae deletion strains, locus YKL085W, strain MDH1 (second series), active compounds read low 0.993 | S. cerevisiae deletion strains, locus YKL085W, strain MDH1, active compounds read low 0.993 | S. cerevisiae deletion strains, locus YKL160W, strain elf1, active compounds read low 0.982 | S. cerevisiae deletion strains, locus YKR001C, strain vps1, active compounds read low 1.02 | S. cerevisiae deletion strains, locus YKR026C, strain gcn3, active compounds read low 1 | S. cerevisiae deletion strains, locus YKR091W, strain srl3, active compounds read low 0.988 | S. cerevisiae deletion strains, locus YLL001W, strain dnm1, active compounds read low 0.954 | S. cerevisiae deletion strains, locus YLL026W, active compounds read low 1 | S. cerevisiae deletion strains, locus YLL041C, strain sdh2, active compounds read low 0.987 | S. cerevisiae deletion strains, locus YLR027C, strain aat2, active compounds read low 0.996 | S. cerevisiae deletion strains, locus YLR039C, strain RIC1, active compounds read low 1.04 | S. cerevisiae deletion strains, locus YLR058C, strain SHM2, active compounds read low 1.04 | S. cerevisiae deletion strains, locus YLR102C, strain apc9, active compounds read low 1.01 | S. cerevisiae deletion strains, locus YLR113W, strain HOG1, active compounds read low 1.01 | S. cerevisiae deletion strains, locus YLR221C, strain rsa3, active compounds read low 1.04 | S. cerevisiae deletion strains, locus YLR258W, strain gsy2, active compounds read low 0.993 | S. cerevisiae deletion strains, locus YLR262C, strain YPT6 (second series), active compounds read low 1.01 | S. cerevisiae deletion strains, locus YLR268W, strain sec22, active compounds read low 1 | S. cerevisiae deletion strains, locus YLR320W, strain mms22, active compounds read low 1.06 | S. cerevisiae deletion strains, locus YLR342W, strain FKS1, active compounds read low 0.997 | S. cerevisiae deletion strains, locus YLR357W, strain rsc2, active compounds read low 0.981 | S. cerevisiae deletion strains, locus YLR370C, strain arc18, active compounds read low 1 | S. cerevisiae deletion strains, locus YLR371W, strain rom2, active compounds read low 1.02 | S. cerevisiae deletion strains, locus YLR384C, strain iki3, active compounds read low 1.01 | S. cerevisiae deletion strains, locus YLR418C, strain cdc73, active compounds read low 1.05 | S. cerevisiae deletion strains, locus YML016C, strain PPZ1, active compounds read low 1.02 | S. cerevisiae deletion strains, locus YML032C, strain rad52, active compounds read low 1.01 | S. cerevisiae deletion strains, locus YML120C, strain ndi1, active compounds read low 0.965 | S. cerevisiae deletion strains, locus YML124C, strain tub3, active compounds read low 1.01 | S. cerevisiae deletion strains, locus YMR058W, strain fet3, active compounds read low 0.98 | S. cerevisiae deletion strains, locus YMR078C, strain ctf18, active compounds read low 1.01 | S. cerevisiae deletion strains, locus YMR125W, strain sto1, active compounds read low 0.973 | S. cerevisiae deletion strains, locus YMR129W, active compounds read low 1.01 | S. cerevisiae deletion strains, locus YMR205C, strain PFK2, active compounds read low 0.955 | S. cerevisiae deletion strains, locus YMR223W, strain ubp8, active compounds read low 1.03 | S. cerevisiae deletion strains, locus YMR231W, strain pep5, active compounds read low 1.01 | S. cerevisiae deletion strains, locus YMR307W, strain GAS1, active compounds read low 1.07 | S. cerevisiae deletion strains, locus YNL067W, strain RPL9B, active compounds read low 1.03 | S. cerevisiae deletion strains, locus YNL071W, strain lat1, active compounds read low 0.992 | S. cerevisiae deletion strains, locus YNL128W, strain TEP1, active compounds read low 0.993 | S. cerevisiae deletion strains, locus YNL183C, strain NPR1, active compounds read low 0.968 | S. cerevisiae deletion strains, locus YNL209W, strain ssb2, active compounds read low 0.987 | S. cerevisiae deletion strains, locus YNL233W, strain BNI4, active compounds read low 1.05 | S. cerevisiae deletion strains, locus YNL248C, strain rpa49, active compounds read low 1.01 | S. cerevisiae deletion strains, locus YNL250W, strain rad50, active compounds read low 1.05 | S. cerevisiae deletion strains, locus YNL271C, strain bni1, active compounds read low 1.01 | S. cerevisiae deletion strains, locus YNL298W, strain CLA4, active compounds read low 1.03 | S. cerevisiae deletion strains, locus YNL307C, strain MCK1, active compounds read low 1.03 | S. cerevisiae deletion strains, locus YNL322C, strain KRE1 (second series), active compounds read low 0.974 | S. cerevisiae deletion strains, locus YNL322C, strain KRE1, active compounds read low 0.991 | S. cerevisiae deletion strains, locus YNR049C, strain mso1, active compounds read low 0.995 | S. cerevisiae deletion strains, locus YNR052C, strain pop2, active compounds read low 1.03 | S. cerevisiae deletion strains, locus YOL012C, strain htz1 0.879 | S. cerevisiae deletion strains, locus YOL147C, strain pex11, active compounds read low 1 | S. cerevisiae deletion strains, locus YOR001W, strain rrp6, active compounds read low 1.02 | S. cerevisiae deletion strains, locus YOR061W, strain CKA2, active compounds read low 1.02 | S. cerevisiae deletion strains, locus YOR069W, strain VPS5, active compounds read low 1.01 | S. cerevisiae deletion strains, locus YOR070C, strain gyp1, active compounds read low 1.02 | S. cerevisiae deletion strains, locus YOR080W, strain dia2, active compounds read low 0.995 | S. cerevisiae deletion strains, locus YOR083W, strain WHI5, active compounds read low 0.988 | S. cerevisiae deletion strains, locus YOR106W, strain vam3, active compounds read low 0.961 | S. cerevisiae deletion strains, locus YOR136W, strain idh2, active compounds read low 1.01 | S. cerevisiae deletion strains, locus YOR144C, strain elg1, active compounds read low 1 | S. cerevisiae deletion strains, locus YOR184W, strain ser1, active compounds read low 0.989 | S. cerevisiae deletion strains, locus YOR231W, strain MKK1, active compounds read low 0.994 | S. cerevisiae deletion strains, locus YOR265W, strain rbl2, active compounds read low 0.992 | S. cerevisiae deletion strains, locus YOR270C, strain vph1, active compounds read low 0.986 | S. cerevisiae deletion strains, locus YOR290C, strain snf2, active compounds read low 0.956 | S. cerevisiae deletion strains, locus YOR316C, strain cot1, active compounds read low 1.03 | S. cerevisiae deletion strains, locus YPL051W, strain arl3, active compounds read low 1 | S. cerevisiae deletion strains, locus YPL078C, strain atp4, active compounds read low 0.946 | S. cerevisiae deletion strains, locus YPL106C, strain sse1, active compounds read low 0.958 | S. cerevisiae deletion strains, locus YPL240C, strain hsp82, active compounds read low 0.998 | S. cerevisiae deletion strains, locus YPL256C, strain CLN2, active compounds read low 1.02 | S. cerevisiae deletion strains, locus YPR119W, strain clb2, active compounds read low 1.02 | S. cerevisiae deletion strains, locus YPR141C, strain kar3, active compounds read low 1.01 | S. cerevisiae deletion strains, locus YPR163C, strain tif3, active compounds read low 1.02 | S. cerevisiae deletion strains, locus YPR167C, strain met16, active compounds read low 1.02 | S. cerevisiae deletion strains, strain wtn01, active compounds read low 1.01 | S. cerevisiae strains, strain wild type, active compounds read low 0.989
